From PubChem BioAssay
The entries come from a sample that favours hits as a whole.
TTR transcr act = activators of transthyretin transcription; SH-SY5Y TTR promoter Gaussia luciferase, luminescence; 100% = recombinant luciferase protein wells; activation, % at 16.7 µM; 92,000 tested, 1.3% active; AID 1117267;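 active means activation above the mean of all tested compounds plus 3 SD, cut at about 9.5% in these data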;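 further: cells exposed to compounds for one day before reading; 0% = median of all test compound wells on the plate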
HuH7 TTR inh = counter-screen for TTR activators: TTR transcription inhibitors in HuH7 cells | shares compounds with TTR transcr act | HuH7 TTR promoter-Gaussia luciferase reporter, luminescence | inhibition, % at 16.7 µM | 1,100 tested, 4% active;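 active means average inhibition above the solvent-only control wells' mean plus 3 SD, cut at about 15% in these data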;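 further: 0% = cells with DMSO only and 100% = cells with inhibitor control FD; inhibitors lower well luminescence so higher value means more inhibition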
TTR up confirm = human TTR transcription activation, confirmation; SHSY5Y TTR promoter Gaussia luciferase, luminescence; 100% = purified Lucia enzyme wells, no cells; shares compounds with TTR transcr act; 1,100 tested, under 10 active; AID 1117280; activation, % at 16.7 µM;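 active means mean activation above a set limit taken from the earlier primary screen, cut at about 11% in these data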;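 further: 0% = DMSO-treated cells and 100% = recombinant Lucia luciferase without cells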
Active calls of the source: *.

SMILES	TTR transcr act	others
N#Cc1ccc(Cn2ccc3ccc(-c4ccc5ccn(C(=O)c6ccccc6)c5c4)cc32)cc1	0
O=C1CN(c2nc(-c3cccnc3)nc3scc(-c4ccccc4)c23)CCN1	13*	HuH7 TTR inh=-5;TTR up confirm=-1
O=C(NCc1ccco1)c1cc2n(n1)C(C(F)(F)F)CC(c1ccc(Cl)c(Cl)c1)N2 (stereo not drawn)	-1
CCN1C(=O)[C@H]2[C@H]3CN=C(SCc4ccc(Cl)cc4)N3[C@@](Cc3ccccc3)(C(=O)OC)[C@H]2C1=O	-2
COC(=O)[C@@]1(C)[C@H]2C(=O)N(Cc3ccccc3)C(=O)[C@H]2[C@H]2CN(C)C(=NC3CCCCC3)N21	5
O=C(OC12CCCN(C1)/C(=C/c1cccnc1)C2)c1ccc(F)cc1 (stereo not drawn)	-2
Cc1ccc(CCNC(=O)CCNS(=O)(=O)c2ccc3c(c2)c(=O)n(C)c(=O)n3C)cc1	9.9*	HuH7 TTR inh=-6;TTR up confirm=-1
COc1ccc(C(=O)N2CCN(C)C(C)C2)cc1OC1CCN(C(C)=O)CC1 (stereo not drawn)	0
CCCCNS(=O)(=O)CC1NCCc2ccccc21 (stereo not drawn)	-1
C[C@@H]1CCN(C2CC2)S(=O)(=O)c2ccc(N3CC[C@@H](O)C3)cc2O1	0
O=C(OCc1cn(Cc2ccccc2)nn1)N1CCOCC1	2
CCn1c(=O)c(C)nn2c3ccccc3nc12	-1
O=C(Nc1ccc(C(F)(F)F)cc1)OC1CC2CC1[C@H]1CCCCN1C2 (stereo partly drawn)	1
COC(=O)[C@]12C[C@H](CC(=O)N3CCC(c4ccccc4)CC3)C(=O)N(Cc3cccc4ccccc34)C1=C[C@H](C(C)C)O[C@@H]2C1CC1	-1
OC(C#CCN1CCCC1)c1ccccc1 (stereo not drawn)	-1
C[C@H]1[C@@H](OC(=O)Nc2ccc(Br)cc2)CC[C@@]23CCCN2C(=O)CCC[C@@H]13	3
CCOc1ccccc1N1CCN(C(=S)NCc2ccc(Cl)cc2)CC1	4
N#Cc1cccc(NC(=O)CCn2ccnc2)c1	2
CC(C)CNC(=O)OCc1cn(Cc2cccc(F)c2F)nn1	2
COc1ccc(S(=O)(=O)N2CCCOC2CNC(=O)C(=O)NCc2ccco2)cc1 (stereo not drawn)	0
CCn1cnc2c1c(=O)n(CC(=O)Nc1ccc3c(c1)OC(F)(F)O3)c(=O)n2Cc1ccccc1	0
CCN1C(=O)[C@H]2[C@H]3CN=C(SCc4ccc(C#N)cc4)N3[C@@](C)(C(=O)OC)[C@H]2C1=O	-1
O=C(CNC(=O)c1ccccc1)NCC(c1ccco1)N1CCCC1 (stereo not drawn)	13*	HuH7 TTR inh=-12;TTR up confirm=1
COC(=O)[C@]12C[C@H](CC(=O)NCCC(C)C)C(=O)N(Cc3ccco3)C1=C[C@H](C1CCCC1)O[C@@H]2C	0
O=C1CCC[C@H]2C[C@H](NCc3cccs3)CC[C@]23CCCN13	1
SMILES	TTR transcr act	others
O=C(CCCSc1nc2ccccc2s1)NCc1ccc2c(c1)OCO2	0
COc1ccccc1N1CCN(C(=O)C(CC(C)C)NC(=O)C2CCCCC2)CC1 (stereo not drawn)	21*	HuH7 TTR inh=-10;TTR up confirm=0
COC(=O)[C@H](Cc1ccccc1)NP(=O)(OC)[C@@H](C)NC(=O)OCc1ccccc1 (stereo partly drawn)	0
CC1CCN(c2nnc(N3CCC(C)CC3)c3ccccc23)CC1	15*
CCC(C)N1C(=O)c2ccccc2C1C(=O)NC1CCCCCC1 (stereo not drawn)	15*	HuH7 TTR inh=-24;TTR up confirm=0
COc1cccc(OCc2cc(C(=O)N3CCCC3c3ccccn3)no2)c1 (stereo not drawn)	-1
FC(F)(F)Oc1ccc(Cn2ccc3ccc(-c4ccc5ccn(Cc6ccccc6)c5c4)cc32)cc1	-1
O=C(Cc1ccccc1)N1O[C@H]2C=C[C@@H]1C2	1
C/C=C\C=C/C(=O)Nc1cccc(C2=NOC3(C2)C[C@@H](C(N)=O)N(C(=O)C2(C)CC2)C3)c1 (stereo partly drawn)	11*
c1ccc(-c2cccc(CNc3nc(-c4ccccn4)nnc3-c3ccccc3)c2)cc1	-3
COc1ccc(-c2nc(-c3ccncc3)no2)cc1OC	0
O=S(=O)(N/N=C/c1ccc(OC2CSC2)cc1)c1ccccc1	12*	HuH7 TTR inh=-20;TTR up confirm=-1
COC(=O)C(CC(C)C)NC(=O)/C=C/c1ccccc1Cl (stereo not drawn)	-2
CCOc1ccc(-n2c(SCC(=O)Nc3cc(C)on3)nc3c([nH]c4ccccc43)c2=O)cc1	-1
COc1cccc(C(=O)C2CCCN(C(=O)c3ccc(C#CC(C)(C)O)cc3)C2)c1 (stereo not drawn)	0
O=C(CSc1ccc(Cl)cc1)Nc1cccc(-c2nc3ncccc3o2)c1	-2
CC(C)CNC(=O)OCc1cn(Cc2ccccc2)nn1	2
CCCn1c(=O)c(Cc2ccccc2)c(O)c2ccccc21	11*	HuH7 TTR inh=-12;TTR up confirm=-1
CCOC(=O)c1c(C)nc(-c2ccccc2)nc1NC(=O)CC	-3
O=S1(=O)CC2c3ccccc3CCN2CN1CCc1ccccc1 (stereo not drawn)	-1
O=C(Nc1ccc(F)cc1)OCc1cn(Cc2ccccc2Cl)nn1	1
CCCCCCC(=O)NC1CCCCN(Cc2ccc(C)cc2)C1=O (stereo not drawn)	-1
COc1ccc(N2CCN(C(=O)c3ccncc3)CC2)cc1	-1
Nc1ccccc1C(=O)N1O[C@@H]2C=C[C@H]1C2	0
Cc1ccccc1C(C(=O)NCc1ccco1)N(CC1CCCO1)C(=O)Cn1nnc2ccccc21 (stereo not drawn)	12*	HuH7 TTR inh=-4;TTR up confirm=-1
SMILES	TTR transcr act	others
COc1ccc(CN2C(=O)[C@]3(NCCc4c3[nH]c3ccc(OC)cc43)c3cc(F)ccc32)cc1	5
Cc1nc2ccccc2n1Cc1n[nH]c(=S)n1-c1ccc(Cl)cc1	1
O=C(NCc1ccco1)C(c1ccccc1)N(CC1CCCO1)C(=O)Cn1nnc2ccccc21 (stereo not drawn)	6
C[C@@H]1[C@@H](O)C[C@@]2(C[C@H](O)c3cc(Cl)ccc3O2)O[C@H]1c1ccccc1Cl	-3
CN(CC(=O)Nc1ccc(S(N)(=O)=O)cc1)C1CCCCC1	-1
CC1CCc2[nH]c3ccc(C(=O)N(C)CC(=O)Nc4ccccc4Br)cc3c2C1 (stereo not drawn)	31*	HuH7 TTR inh=-42;TTR up confirm=0
O=S(=O)(NCCNc1nccc(C(F)(F)F)n1)c1ccccc1	9.8*	HuH7 TTR inh=-13;TTR up confirm=1
COc1ccc(/C=N/N2CCOCC2)cc1Cn1nc(C)c([N+](=O)[O-])c1C	9
Cc1cc2cc3c(cc2n2c(SCC(=O)Nc4nc(-c5ccccc5)cs4)nnc12)OCO3	1
CCN1CCCCC(NC(=O)c2ccc(Cl)cc2Cl)C1=O (stereo not drawn)	-1
Cc1nn2c(N3CCN(C(=O)c4ccco4)CC3)cc(C(C)(C)C)nc2c1-c1ccccc1	10*
COC(=O)c1cccc(Cn2ccc3ccc(-c4ccc5ccn(C(=O)C6CCC6)c5c4)cc32)c1	1
O=C(OCc1ccccc1)c1cn(-c2ccccc2)nc1-c1ccncc1	18*	HuH7 TTR inh=-10;TTR up confirm=-1
COc1ccc(N(C(C)C(=O)N/N=C/c2ccc(OC)c(OC)c2)S(C)(=O)=O)cc1 (stereo not drawn)	-1
O=S(=O)(CC1NCCc2ccccc21)NCCc1ccccc1 (stereo not drawn)	0
CCOC(=O)CC[C@@]1(C(=O)OCC)C[C@@H](CC(=O)NCC23CC4CC(CC(C4)C2)C3)C(=O)N2CCCC=C21	-1
CCOc1cccc(CNc2ccc(O)cc2)c1OCc1ccc(Cl)cc1Cl	-5
COc1cccc(Sc2cc(N3CCOCC3)nc(-c3ccccc3)n2)c1	-2
